# Screening data: PubChem, National Center for Advancing Translational Sciences (NCATS)
# GLP-1R agonist – GLP-1 receptor (human) agonism; HEK293 GLP-1R CRE-luciferase, luminescence, 4-6 h; cells express a hypersensitive GLP-1R form; Potency, µM (titrated, usually from 45.6 µM), actives largely listed as activators; 0.007% of 380,000 active; AID 624172
# Target sequence (P43220 whole entry, looked up): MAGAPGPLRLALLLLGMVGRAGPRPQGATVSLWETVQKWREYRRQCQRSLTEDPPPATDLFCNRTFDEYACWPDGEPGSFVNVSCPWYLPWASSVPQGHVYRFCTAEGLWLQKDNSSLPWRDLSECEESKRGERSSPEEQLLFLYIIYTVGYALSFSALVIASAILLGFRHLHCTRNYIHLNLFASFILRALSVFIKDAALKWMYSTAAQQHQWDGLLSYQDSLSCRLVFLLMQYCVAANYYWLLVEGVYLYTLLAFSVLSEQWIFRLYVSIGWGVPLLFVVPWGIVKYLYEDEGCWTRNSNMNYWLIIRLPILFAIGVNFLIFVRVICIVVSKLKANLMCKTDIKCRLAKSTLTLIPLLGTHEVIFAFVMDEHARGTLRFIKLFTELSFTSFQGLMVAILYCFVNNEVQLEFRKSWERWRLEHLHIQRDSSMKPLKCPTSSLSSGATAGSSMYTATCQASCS
# GLP-1R inv ag – inverse agonists of human GLP-1 receptor; AID 624417; 1.6% of 410,000 active; P43220; Potency, µM (highest dose often 38.3 µM), hits mostly inhibitors; HEK293 GLP-1R CRE-luciferase, luminescence, 24 h; GLP-1R form is constitutively active; also: nearly all actives have a fitted effect of over 55% in size
#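 Assay principle: reduced luminescence from a cAMP-responsive reporter in HEK293 cells co-expressing a constitutively active GLP-1R. Conditions: 24 hr compound incubation, 37 deg C, 5% CO2.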
# GLP1R cytotox – cytotoxicity in counter-screen for GLP-1R inverse agonists. HEK293 cAMP-luciferase reporter cells, luminescence, 24 h. Potency, µM (top dose mostly 38.3 µM), actives largely listed as inhibitors. 0.13% of 410,000 active;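 also: loss of luciferase light is scored as toxicity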
#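 Luminescence readout: signal drop marks cytotoxicity. Plated cells grew 12 h at 37 °C, 5% CO2, received 23 nL compound for 24 h, then got luciferase reagent, read after 12 min at RT.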
# BRCA1 expr act – activators of BRCA1 expression; Potency, µM (titrated, usually from 46.1 µM), usual class: activators; MCF7-BRCA1-FFLuc reporter, luminescence, 48 h; response scale: scaled: vehicle 0%, 10 µM genistein 100%; AID 624202; 1.1% of 380,000 active; also: nearly all actives have a fitted effect of over 80% in size
#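 Using MCF7 cells harboring a BRCA1 firefly luciferase reporter, plated 2 h before compound pinning, the screen measured luminescence after 48 h incubation. Responses were normalized to DMSO and 10 microM genistein, then fitted for concentration-effect.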
# Mito fusion yeast – inhibitors of mitochondrial division or activators of mitochondrial fusion | S. cerevisiae fusion-defective mutant growth rescue, CellTiterGlo 48 h | Potency, µM (highest dose often 46.1 µM), hits mostly activators | 0.23% of 320,000 active | AID 485298; also: nearly all actives have a fitted effect of over 45% in size
#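 Yeast fusion mutant, YPEG (non-fermentable carbon), compound, 48 h at 37C non-permissive; CellTiterGlo added, 10 min RT, luminescence read. Rescued growth = division inhibition.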
# Numbers stand for hits; . = inactive; ? = inconclusive; / = no result given; [ ] = another dose, or the depositor's remark. An excerpt weighted towards active compounds, which were near 2.8% of everything screened. Calls follow the shape of the dose curve; as a rule, active = well fitted curve in the direction sought with a large enough effect; inconclusive = small, poorly fitted or top-dose-only effect, or another doubt; inactive = no such curve, though single readings can be large; an effect the other way counts as inactive or inconclusive.
SMILES,GLP-1R agonist,GLP-1R inv ag,GLP1R cytotox,BRCA1 expr act,Mito fusion yeast
O=C(O)C1=CC(=C(c2ccc(O)c(C(=O)O)c2)c2ccc(O)c(C(=O)O)c2)C=CC1=O,/,/,/,.,13µM
COc1ccc(OC)c2sc(N3CCN(C(=O)CCS(=O)(=O)c4ccc(F)cc4)CC3)nc12,/,.,.,.,/
O=[N+]([O-])c1ccc(N2CCc3ccccc3C2)nc1,.,.,.,11.2µM,.
CC1Sc2ccc(C(=O)Nc3ccc(S(=O)(=O)N(C)C)cc3)cc2NC1=O (configuration not stated),.,?,.,.,.
CCCc1cc2c(=O)c(-c3ccccn3)coc2cc1OC,.,.,.,5.62µM,.
Cc1nc(SCC(=O)Nc2ccc(OCc3ccccc3)cc2)n[nH]1,.,.,.,.,.
CCOC(=O)c1cccc(N2C(=O)C3C4C=CC(CC4)C3C2=O)c1 (configuration not stated),.,3.2µM,.,.,.
CCN(c1ccc(OC)cc1)S(=O)(=O)c1ccc(-c2cc(C)no2)s1,.,7.9µM,.,.,.
Cc1cc(SCC(=O)OC/C(O)=C(\C#N)c2nc3ccccc3[nH]2)c(C)cc1Br,.,?,?,.,.
CCC(C)(C)C1CCC2(CC1)NC(=O)N(CC(=O)NC(C)CCc1ccccc1)C2=O (configuration not stated),.,3.5µM,.,.,.
Cc1cc(C)c2nc(N3CCCC(C(=O)NCc4cccc(Cl)c4)C3)sc2c1 (configuration not stated),/,.,.,/,/
O=C(CNc1ccc2ccccc2c1)N/N=C/c1cc2ccccc2nc1Cl,.,?,.,.,14µM
CN(C)c1cccc(C(=O)N(Cc2ccccc2)Cc2ccccc2)c1,.,?,.,.,.
CCOc1ccc(C(=O)Nc2ccc(S(=O)(=O)N3CCCCC3c3cccnc3)cc2)cc1 (configuration not stated),/,?,.,/,/
O=C1c2ccccc2C(=O)C1c1ccccn1,.,.,.,2.51µM,.
CC(C)CCNC(=O)c1onc(CSc2ccc(F)cc2)c1C(=O)NCCC(C)C,.,?,.,.,.
CCCCn1c2ccc(F)cc2c2nnc(SCCN(CC)CC)nc21,.,.,.,.,/
O=C(OCCOc1cccc(Cl)c1)c1cc(S(=O)(=O)N2CCCCC2)ccc1N1CCOCC1,.,5.62µM,.,.,.
COc1cc(CNCCC2CCOC(C)(C)C2)ccc1O (configuration not stated),.,.,.,.,.
CCCCc1ccc(NC(=O)Nc2cccnc2)cc1,.,7.1µM,.,?,.
COc1ccc(CN(C)C(=O)C2CSC3(C)CCC(=O)N23)cc1 (configuration not stated),.,.,.,.,.
O=C(O)CCC(=O)CCC(=O)c1ccc(Cl)cc1,.,.,.,.,.
Cc1ccc2c(c1)c(=O)c1ccccc1n2CCCC(=O)Nc1ccc(Cl)c(Cl)c1,/,.,.,/,/
CCCOc1ccc(/C=N/Nc2ccccn2)cc1OC,.,.,.,.,.
Cn1c(C(=O)NCC2CCCO2)cc2c(=O)[nH]c3ccccc3c21 (configuration not stated),.,.,.,.,.
SMILES,GLP-1R agonist,GLP-1R inv ag,GLP1R cytotox,BRCA1 expr act,Mito fusion yeast
CC1=C(C(=O)OC(C)C)C(C)C(C(=O)OC(C)C)=C(C)N1,.,.,.,.,.
C/C=C/c1ccc(OCCCNCC(C)O)c(OC)c1 (configuration not stated),.,5.62µM,.,.,.
Clc1ccc(-c2noc(CN3CCN(c4ccccc4)CC3)n2)cc1,.,.,.,.,.
Cc1cccc(S(=O)(=O)c2cn(Cc3ccccc3)c3cc(N4CCCC(C)C4)c(F)cc3c2=O)c1 (configuration not stated),/,.,.,/,/
CCN(CC)C(=O)c1[nH]cnc1C(=O)Nc1ccc(C)cc1,.,.,.,.,.
Cn1c(C(O)c2ccc(Cl)cc2)nc(Cl)c1Cl (configuration not stated),.,11µM,.,.,.
O=C(CSCc1cnn(-c2ccccc2)c1-n1cccc1)NCc1ccccc1F,/,13µM,.,/,/
CCn1cnc2cc(NCc3ccc(C)cc3)ccc21,.,.,.,3.5µM,.
CCN(CC)CCSc1nnc2c3cc(C)ccc3n(Cc3ccccc3)c2n1,.,12.6µM,?,.,.
Cc1cc(SCCC(=O)O)nc2c(C)cccc12,.,.,.,.,.
CC(C)CCNC(=O)c1onc(CSc2ccccc2)c1C(=O)NCCC(C)C,.,3.98µM,.,.,/
O=C(COc1ccccc1)Nc1ccccc1N1CCCCC1,.,11µM,.,.,.
Fc1cc(F)c2nc(N3CCCCC3)sc2c1,.,.,.,12.6µM,.
COc1ccc(/C=C2/SC(=S)N(n3c(C)ccc3C)C2=O)cc1,.,?,.,.,.
Nc1c(C(=O)NCCc2ccccc2)sc2nc(N3CCOCC3)c3c(c12)CCCC3,.,8.91µM,.,.,.
O=C(CSc1nnc(NC2CCCCC2)s1)NC1CCS(=O)(=O)C1 (configuration not stated),.,.,.,.,.
Cc1nc2ccc(S(=O)(=O)CCC(=O)Nc3ccccc3C)cc2s1,/,.,.,/,/
CC(CCc1ccccc1)NCc1ccncc1 (configuration not stated),.,.,.,.,.
COc1ccc(CCC(=O)Nc2sccc2C#N)cc1,.,.,.,11.2µM,.
C/C(=N\NC(=O)c1nnn(-c2nonc2N)c1-c1cccs1)c1ccc(O)cc1,.,7.94µM,.,.,.
CCCOc1ccc(-c2nonc2NC(=O)COc2ccc(C)cc2)cc1OCCC,/,.,.,/,/
NCC(c1ccccc1)c1c[nH]c2ccccc12 (configuration not stated),.,?,.,.,.
CCOc1ccc2nc(N3CCCC(C(=O)NCC4CCCO4)C3)sc2c1 (configuration not stated),.,.,.,10µM,.
Nc1nc(Nc2ccccc2F)nc(NCc2ccco2)c1[N+](=O)[O-],.,.,.,.,.
O=S(=O)(NCCc1ccc(Cl)cc1)c1ccc(N2CCCCS2(=O)=O)cc1,/,?,.,/,/
Clc1ccc(-c2csc(Nc3ccccc3)[n+]2Cc2ccco2)c(Cl)c1,.,2.82µM,.,?,.
COc1ccc(NC(=O)/C=C/c2ccco2)cn1,.,.,.,.,.
COCCCNC(=O)Cn1ncc2ccsc2c1=O,.,.,.,.,.
